# Source: PubChem (National Center for Advancing Translational Sciences (NCATS))
# An excerpt weighted towards active compounds, which were near 21% of everything screened.
# Shiga inhibitor = inhibitors of Shiga toxin in Vero cells; Vero cells, Shiga toxin protein synthesis inhibition reporter; inhibition, % at 38.7 µM; actives 9.2% (n = 290,000); AID 2315; in the data active = inhibition mostly above about 28%, no sharp cut-off; inactive = mostly below about 43%; note: 0% is about no effect
# CHX counter = affects cycloheximide protein synthesis inhibition readout, counter-screen | cell reporter, cycloheximide protein synthesis inhibition counterscreen | max response, % | actives 12% (n = 300,000) | AID 2314; in the data active = max response mostly above about 13%, no sharp cut-off; inactive = mostly below about 14%; note: read at 38.3 µM for the half of the compounds with a filed dose; 0% is about no effect
# Pf growth 48h = inhibits P. falciparum growth in the first generation, 48 h; AID 504832; Potency, µM (series often up to 28.7 µM), for inactives: top-dose activity change, negative = inhibition, hits mostly inhibitors; P. falciparum luciferase growth in erythrocytes, 48 h; actives 5.9% (n = 310,000); note: potency is the fitted concentration of half-maximal effect; % is set by controls: 0 for no effect and ±100 for the full control effect
#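 Cell-based growth assay: transgenic P. falciparum expressing firefly luciferase, cultured in red cells within RPMI 1640 containing 0.5% w/v Albumax, 24 mM bicarbonate and gentamycin. A drop in luciferase activity indicates inhibition.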
# Pf growth 96h = P. falciparum growth inhibition at 96 hours; P. falciparum luciferase reporter growth, 96 h; actives 6.9% (n = 320,000); Potency, µM (series often up to 28.7 µM), for inactives: top-dose activity change, negative = inhibition, actives largely listed as inhibitors; note: potency is the fitted concentration of half-maximal effect; % is set by controls: 0 for no effect and ±100 for the full control effect
#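 Compounds incubated with erythrocytes infected by luciferase-expressing P. falciparum (2% hematocrit, 0.05% parasitemia final) for 96 hours, 37 C in 5% CO2. Growth inhibition scored as decreased luciferase luminescence.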
# Numbers without * were called inactive; i = inactive; ? = inconclusive; . = no result given; [ ] = dose if it differs, or a comment. Unless noted, calls come from the whole dose curve; as a rule, active = well fitted inhibition curve with a large enough effect; inconclusive = small, poorly fitted or top-dose-only effect, or another doubt; inactive = no such curve, though single readings can be large or run the other way.
SMILES,Shiga inhibitor,CHX counter,Pf growth 48h,Pf growth 96h
COc1ccc(-c2noc(-c3ccoc3C)n2)cc1,56*,59*,157%,?
CC(C)C[C@H](NC(=O)c1nc[nH]c1C(=O)N[C@@H](CCCCNC(=O)OC(C)(C)C)C(=O)OC(C)(C)C)C(=O)OC(C)(C)C,-3,-2,3.7µM*,2.1µM*
O=C(NCC(=O)N1CCN(c2ccccc2)CC1)c1cccs1,21,22*,62%,7%
Nc1c(C(=O)Nc2ccc(Cl)c(Cl)c2)sc2nc(-c3cccnc3)ccc12,-5,-2,-12%,10%
O=C(NN1C(=O)c2ccccc2NC1c1ccccn1)c1ccccc1 (stereo not drawn),24*,13*,-2%,?
CN(C)C(=S)SC(=S)N(C)C,23,24,5.4µM*,3.4µM*
CC(C)(C)c1nnc(N/N=C/c2ccc(Br)cc2)n(N)c1=O,64*,55*,20%,-13%
Cc1cc(C)nc(N2CCCC(C(=O)Nc3cccc(Cl)c3)C2)n1 (stereo not drawn),7,-9,?,-4%
Cc1nc2sc3c(c2c(=O)o1)CC(C)(C)OC3,-14,-1,-3%,15µM*
CCOC(=O)c1c[nH]c2cc(OCC(C)C)c(OCC(C)C)cc2c1=O,.,.,0.054µM*,0.038µM*
O=C(NCC1CCCO1)c1ccccc1NS(=O)(=O)c1ccc(F)cc1 (stereo not drawn),.,.,0%,?
CC(C)Oc1ccc(C(=O)Nc2nc3ccccc3[nH]2)cc1,33,25*,-94%,-39%
CCC(Sc1nc(C)cc(=O)[nH]1)C(=O)Nc1nc2c(s1)CCCC2 (stereo not drawn),42*,15*,33%,?
Cc1ccc(S(C)(=O)=O)cc1C(=O)N1CC(C(N)=O)Oc2ccccc21 (stereo not drawn),-9,-8,16%,13%
CC1CC2CCC(O2)C(C)C(=O)OC(C)CC2CCC(O2)C(C)C(=O)OC(C)CC2CCC(O2)C(C)C(=O)OC(C)CC2CCC(O2)C(C)C(=O)O1 (stereo not drawn),11,8,.,.
NC(=O)C1CCN(CC(=O)NC(=O)NC2CCCC2)CC1,-8,1,?,33%
COc1ccc(-c2coc3cc(OC)cc(O)c3c2=O)cc1,51*,52*,85%,114%
O=C(CCCc1nc2ccccc2s1)Nc1ccc(N2CCOCC2)cc1,-1,10,-5%,-15%
OCCC#Cc1ccc(CN2CCN(CCc3ccccc3)C(CCO)C2)cc1 (stereo not drawn),.,-1,?,8.3µM*
COc1ccc(C(CCN2CCOCC2)c2c(OC)cc(OC)c3c(-c4ccccc4)cc(=O)oc23)cc1 (stereo not drawn),-5,1,.,.
O=C(Nc1ccc(F)cc1)Nc1ccccc1NS(=O)(=O)c1cccs1,1,14,9%,27%
O=C(Nc1nnc(C2CC2)s1)C1CCCCN1S(=O)(=O)c1ccccc1 (stereo not drawn),-9,-2,13µM*,-10%
CN(CC(=O)Nc1ccc(F)cc1)C(=O)CSc1ncccn1,.,.,19%,41%
Cc1ccc(Cn2ncc3c(N4CCN(Cc5ccc(Cl)cc5)CC4)ncnc32)cc1,24,13,?,-14%
CN(CC(=O)O)C(=O)[C@H](Cc1ccccc1)NC(=O)[C@@H](CCCN=C(N)N)NC(=O)[C@@H](N)Cc1ccc(O)cc1,-6,-3,.,.
SMILES,Shiga inhibitor,CHX counter,Pf growth 48h,Pf growth 96h
COc1ccc(CN(C(=O)Cc2cccs2)C(C(=O)NC2CCCC2)c2ccncc2)cc1 (stereo not drawn),-6,-2,?,15µM*
COc1ccc(/C=N/Nc2ncc(Br)cn2)c(OC)c1,51*,46*,174%,6%
COc1ccccc1N1CCN(CC(=O)NCC2CCCO2)CC1 (stereo not drawn),6,1,-1%,214%
C/C(=N\Nc1cc(N2CCCCC2)nc(C)n1)c1ccc(Br)cc1,-12,-1,3.7µM*,-4%
CC(=O)Nc1ccc(-c2cn3ccsc3n2)cc1,62*,30*,229%,10µM*
Cc1ccccc1-c1cnn(-c2cccc([N+](=O)[O-])c2)c1N,39,26*,33%,22%
CC1(C)CC2CC(C)(CN2S(=O)(=O)c2ccc(C(=O)Nc3ccc(Cl)c(S(=O)(=O)N4CCOCC4)c3)cc2)C1 (stereo not drawn),-19,12,9.3µM*,?
O=C1c2ccccc2NC(c2ccc(F)cc2)N1Cc1ccccc1 (stereo not drawn),-7,9,?,6%
CCOC(=O)N1CCN(C(=O)c2nn(-c3cc(OC)cc(OC)c3)c(=O)c3ccccc23)CC1,-2,9,-21%,.
NC1=NC[C@H](Cc2ccc(O)cc2)N1CCc1cccc(F)c1,12,-2,13µM*,2.3µM*
O=C(CN1CCCC1c1cccs1)N1CCN(S(=O)(=O)c2ccccc2)CC1 (stereo not drawn),.,.,-22%,?
O=C(N/N=C/c1ccccc1[N+](=O)[O-])c1ccc2nc[nH]c2c1,32,18*,?,?
O=C(O)c1cc(Cl)c2c(c1)OCO2,37,-5,1%,-1%
CCn1c(SCC(=O)Nc2ccc(F)cc2)nc2ccccc2c1=O,5,-5,.,?
CC(C)Sc1nc2sc3c(c2c2nnc(SCC(=O)NCc4ccco4)n12)CCCC3,20,19,6.6µM*,?
Cc1ccccc1C1CC(=O)Oc2cc(O)ccc21 (stereo not drawn),i,1,.,.
COc1ccccc1CNC(=O)CCN1C(=O)COc2ccc(C)cc21,-14,-3,3%,6%
CC(C)[C@]1(c2ccc(Cl)cc2)ON(c2ccccc2C(F)(F)F)C1=O,.,.,1.9µM*,1.7µM*
Cc1cccc(/C(N)=N/OC(=O)CCCN2C(=O)c3ccccc3C2=O)c1,-6,-3,7%,16%
CN1CCN(C(=O)C2=C[C@@H](C3CCCCC3)C[C@@H](OCCCCO)O2)CC1,8,2,-20%,19%
CCO[C@@H]1OC(C(N)=O)=C[C@H](c2ccc3c(c2)OCO3)[C@H]1CCCO,-7,-1,56%,55%
CCOc1ccc(C(C)=O)cc1COc1cccnc1[N+](=O)[O-],-1,-3,22%,1%
COc1ccc(C(=O)c2oc3nc(C)cc(C)c3c2N)cc1,-9,1,71%,.
O=C1CNC(=S)N1CCc1ccccc1Cl,16,-3,6%,13%
Clc1ccc(-c2nnn(Cc3nc4ccccc4s3)n2)cc1,96*,25*,73%,36%
SMILES,Shiga inhibitor,CHX counter,Pf growth 48h,Pf growth 96h
COc1ccc(Br)cc1CNC(=O)CN1C(=O)C(c2ccccc2)Oc2cccnc21 (stereo not drawn),6,-5,?,7%
O=C(CS(=O)(=O)Cc1ccccc1)Nc1ccc2c(c1)OCO2,34,16,36%,?
OCCN(CCO)c1ccc(C(c2ccc(Cl)cc2)c2ccc(N(CCO)CCO)cc2Cl)c(Cl)c1,2,-4,?,58%
c1ccc(OCCCCN2CCOCC2)cc1,-12,6,.,55%
Cc1cc(C)c(C#N)c(Sc2nnnn2-c2ccccc2)n1,-3,-4,-3%,2.3µM*
COc1ccc(S(=O)(=O)N2CCN(C(=O)c3c(C)nn(-c4ccccc4)c3C)CC2)cc1,.,.,10µM*,8.3µM*
